Assay outcomes: PubChem BioAssay, National Center for Advancing Translational Sciences (NCATS)
D2 ag-1: agonists of human D2 dopamine receptor (beta-arrestin). P14416. DiscoveRx PathHunter D2 beta-arrestin, luminescence, 90 min; 100% = 57 uM dopamine signal. activation, % (no concentration beside the values). 360,000 compounds, 0.084% hits; in the data active = activation above about 40%; inconclusive = between about 15% and that limit
Target sequence (P14416 whole entry, looked up): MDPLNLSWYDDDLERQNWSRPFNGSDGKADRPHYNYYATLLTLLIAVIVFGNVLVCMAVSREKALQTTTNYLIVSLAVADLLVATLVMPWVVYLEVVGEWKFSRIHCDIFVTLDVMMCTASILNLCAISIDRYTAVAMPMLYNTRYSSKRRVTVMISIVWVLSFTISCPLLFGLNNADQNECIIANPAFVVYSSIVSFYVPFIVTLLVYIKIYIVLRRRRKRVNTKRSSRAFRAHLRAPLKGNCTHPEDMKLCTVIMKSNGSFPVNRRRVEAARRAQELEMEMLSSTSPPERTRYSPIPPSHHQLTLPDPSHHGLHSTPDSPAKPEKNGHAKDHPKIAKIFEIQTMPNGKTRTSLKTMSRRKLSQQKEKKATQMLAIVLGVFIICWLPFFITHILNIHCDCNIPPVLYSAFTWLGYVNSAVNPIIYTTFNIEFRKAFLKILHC
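Agonist mode: compounds alone added to overnight-plated D2 PathHunter cells for 90 min at 37 C, with 57 uM final dopamine (EC100) defining full response. Beta-arrestin recruitment detected by chemiluminescent reagent, read after 1 h at ambient temperature.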
D2 PAM-1: positively modulates the human D2 dopamine receptor allosterically; P14416; HEK293 T-REx D2, calcium flux, EC20 dopamine potentiation; potentiation, % at 10 µM; 340,000 compounds, 0.34% hits; AID 485347;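 active = potentiation over 3 SD above the plate norm, cut at about 30% in these data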; note: 0% is about no effect
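Primary screen. Calcium kinetics in induced HEK293 T-REx D2 cells: compound pre-addition 180 s, EC20 dopamine, 180 s more.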
D2 antag: antagonists of human D2 dopamine receptor. 340,000 compounds, 2% hits. HEK293 TREx D2 cells, calcium flux, dopamine EC80. P14416. inhibition, % at 10 µM. AID 485344; in the data active = inhibition above about 30%; inactive = below that, where a call was filed; note: 0% is about no effect
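Compounds are added to dye-loaded, induced HEK293 T-REx cells coupled to calcium release via D2; after a 3 min kinetic read an EC80 dopamine stimulus is given and fluorescence is recorded for 3 more min.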
D2 PAM-2: human D2 receptor positive allosteric modulation | 360,000 compounds, 0.23% hits | P14416 | potentiation, % (concentration not given with the values) | AID 624464 | DiscoveRx D2 beta-arrestin cells, luminescence, 90 min; 100% = 57 uM dopamine signal; in the data active = potentiation above about 50%; inconclusive = mostly about 30% to 49%
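PathHunter D2 cells, attached overnight at 37 deg C, received compound in DMSO plus dopamine at EC20 (50 nM final) for 90 min at 37 deg C. Beta-arrestin recruitment was read as luminescence after 1 h with detection reagent at ambient temperature.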
D2 ag-2: D2 dopamine receptor (human) agonism | P14416 | HEK293 T-REx D2 cells, calcium flux agonist mode | activation, % at 2 µM | 340,000 compounds, 0.53% hits | AID 485358;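 active = activation over 3 SD above normal in the single-dose calcium agonist read, cut at about 30% in these data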; note: 0% is about no effect
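Calcium-flux readout, 1 cycle/sec over 180 s following compound pin transfer, in inducible HEK293 Trex D2 cells (force-coupled); dopamine controls included. Positive calcium responses during this window marked compounds as potential agonists.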
* hit, by the source's call; ? = inconclusive; . = not tested or not shown; ! = not active in a repeat. The list is not random: actives were taken first. Their share in the collection is about 2.4%.

SMILES | D2 ag-1 | D2 PAM-1 | D2 antag | D2 PAM-2 | D2 ag-2
CC(OC(=O)c1n[nH]c2ccccc12)C(=O)Nc1ccccc1[N+](=O)[O-] (stereo not given) | 2.4 | -0.2 | -7.5 | 8.9 | -0.5
Cc1ccc(CN2CCN(CC(=O)NC(C)CCc3ccccc3)C2=O)cc1 (stereo not given) | -0.9 | 30.1* | -20.9 | 0.0 | -1.1
COCCn1c(=O)[nH]c2cc(C(=O)NCCN3CCN(c4ccccc4)CC3)ccc2c1=O | ? | -28.1 | 143.5* | -0.3 | 83.5*
O=[N+]([O-])c1cccc(CN2CCN(c3cccc4[nH]ccc34)CC2)c1 | -8.0 | -21.5 | 42.1* | -27.2 | 4.8
CCOC(=O)c1c(C)cccc1OCC(N)=O | -0.2 | 64.2* | -2.5 | -17.7 | -0.7
Cc1cc(N2CCN(C)CC2)nc2ccc(NC(=S)NCCCN3CCc4ccccc4C3)cc12 | -3.1 | -29.1 | 34.1* | -14.1 | 0.5
CCOc1ccc(CCNC(=O)c2cc3n(n2)CCCN(Cc2ccc(C)cc2)C3=O)cc1OCC | . | 12.9 | . | . | 1.4
CCN1CCCC1CNC(=O)c1ccc(Sc2ccc(F)cc2)c([N+](=O)[O-])c1 (stereo not given) | -4.6 | -28.0 | 34.7* | -18.3 | 1.2
COc1cc(C2C(=O)N(C3CCCCCC3)CC(=O)N2Cc2ccccc2)ccc1OC(C)C (stereo not given) | . | 8.2 | . | . | 1.5
c1ccc(N2CCN(c3nc4ccccc4n4nnnc34)CC2)cc1 | -0.5 | 7.9 | -8.7 | 19.0 | 0.9
CCc1ccccc1NC1Nc2cc(C)nn2S1 (stereo not given) | -3.9 | 56.5* | 7.7 | -8.3 | 0.3
COc1cccc(CNC(=O)C2CCN(C(=O)N3CCOc4ccc(Cl)cc43)CC2)c1OC | . | 7.3 | . | . | 1.3
CCOC(=O)c1c(-c2ccccc2)oc2ccc(OCC(=O)O)cc12 | -7.3 | -9.7 | 32.8* | -13.0 | -0.2
CCOC(=O)Cc1csc(NC(=O)CN2CCN(CC)CC2)n1 | 2.3 | -0.6 | -5.2 | -4.6 | -0.2
O=c1oc2ccccc2cc1-c1nc(-c2cccs2)no1 | . | 7.7 | . | . | -0.3
CCn1c(SCC(=O)Nc2ccc3c(c2)c2ccccc2n3CC)nnc1-c1ccco1 | 0.5 | 9.4 | 45.5* | -20.9 | 0.4
CCOc1ccc(C(=O)O/N=C(\N)c2ccc([N+](=O)[O-])cc2)cc1OCC | ? | 2.0 | 13.9 | 58.1* | 0.3
Cc1cc(CN2CCCC(C(=O)Nc3cccc(-n4cccn4)c3)C2)cc(C)c1O (stereo not given) | -3.9 | -21.7 | 38.0* | -33.7 | 1.2
Cn1c(=O)c(NCCc2ccccc2)c2c3c(cccc31)C(=O)c1ccccc1-2 | 0.3 | -10.8 | 71.7* | -6.5 | 87.3*
O=S(=O)(Cc1ccccc1)N1CCN(C2Cc3ccccc3C2)CC1 | -1.5 | -6.8 | 30.3* | -12.7 | 1.4
CCCC(=O)Oc1ccc2c(C)cc(=O)oc2c1 | -3.3 | 1.1 | -0.1 | -23.1 | -1.0
Cc1ccc(NC(=O)C2Cc3ccccc3N2C(=O)c2ccccc2)cc1Cl (stereo not given) | . | -3.8 | . | . | 6.8
CCc1nc2ccc(C(=O)NCc3ccccc3)cc2nc1CC | 7.7 | -0.8 | 1.9 | -8.3 | -0.2
CC1CCCN(CCOCCOc2ccc(Cl)cc2Br)C1 (stereo not given) | -3.7 | -22.8 | 83.2* | -5.6 | 0.6
CCOC(=O)c1cccc(NC(=O)Cn2nc3c(cc2=O)CCCC3)c1 | . | -5.2 | . | . | .
SMILES | D2 ag-1 | D2 PAM-1 | D2 antag | D2 PAM-2 | D2 ag-2
Cc1ccc2c(c1)C(c1ccc(F)cc1)N(C(=O)c1ccc(S(=O)(=O)N3CCCCC3)cc1)CC(=O)N2 (stereo not given) | . | 21.0 | . | . | 1.1
CCOc1ccc2c(c1)C(C)=CC(C)(C)N2C(=O)Nc1ccccc1 | 6.2 | 33.8* | 1.9 | 13.6 | -0.2
Cc1cccc(NC(=O)c2ccc3snnc3c2)c1 | . | 2.0 | . | . | -0.3
CCOC(=O)c1cc(OC(=O)c2ccccc2C)n(-c2ccccc2)n1 | . | -4.1 | . | . | 0.0
N/C(=N\OC(=O)c1cccc(Br)c1)c1ccc(Br)cc1 | 13.3 | -5.4 | 7.1 | 100.5* | -0.5
Cn1c(=O)n(C)c2cc(N3CCOCC3)c(NC(=O)c3ccc(C(C)(C)C)cc3)cc21 | . | 2.2 | . | . | 1.0
O=C(CCC(=O)Nc1ccc(Br)cc1)N/N=C/c1ccc(O)cc1 | -4.3 | -23.2 | 33.3* | -23.0 | -1.3
COc1ccc(C(=O)NCC2OCCc3ccccc32)cc1OC (stereo not given) | -2.0 | -4.0 | 3.9 | -7.8 | 1.4
CCCCNC(=O)Nc1ccc2c(c1)N(C)C(=O)c1ccccc1S2 | -1.3 | -16.9 | 46.3* | -14.6 | 0.7
N#CC1=C2CCCCC2(O)NC1=O (stereo not given) | -10.1 | . | . | -1.1 | .
O=C(Nc1c(C(=O)Nc2ccc(F)cc2)oc2ccccc12)c1cc2ccccc2o1 | . | -8.8 | . | . | 1.5
CCOc1ccc(NC(=O)c2c(NCc3cccnc3)sc3c2CCC(C)C3)cc1 (stereo not given) | . | 5.4 | . | . | 0.4
O=C1CC(=O)Nc2cc(S(=O)(=O)Nc3cccc(C(F)(F)F)c3)ccc2N1 | 1.6 | 1.3 | 30.5* | 8.2 | 0.2
Cc1cccc2c1N(CCOc1ccccc1Cl)C(=O)C2=O | -14.0 | -8.4 | 30.4* | -36.2 | -1.1
CC(C)(C)C(=O)n1nc(-c2ccccc2)oc1=O | 0.7 | -1.9 | 30.5* | -27.4 | 1.1
Cc1cc(-n2c(C)nc3ccccc3c2=O)ccc1NC(=O)c1cccc([N+](=O)[O-])c1C | . | 19.5 | . | . | -5.4
Cc1cc(=O)oc2c3c(cc(OCC(=O)N[C@@H](Cc4ccccc4)C(=O)O)c12)OC(C)(C)CC3 | 6.5 | -2.9 | -3.0 | 27.3 | 0.7
CN(Cc1ccccc1)S(=O)(=O)c1ccc(N2CCCC2=O)cc1 | 3.9 | 1.1 | -1.3 | -6.5 | 0.0
CC(O)CNCCCOc1cccc(C(F)(F)F)c1 (stereo not given) | -1.3 | -25.7 | 33.8* | -17.4 | -0.6
COc1ccc(Nc2ncc3c(n2)CCN(Cc2sccc2C)C3)c(OC)c1 | . | 0.4 | . | . | -0.4
COc1ccc(-c2oc3ccccc3c(=O)c2OC(=O)c2ccc(C)cc2)cc1 | 0.6 | 30.9* | 5.7 | 11.4 | -0.1
Cc1ccccc1Cn1ccc(NC(=O)c2nn(C)cc2[N+](=O)[O-])n1 | 1.7 | 9.1 | 31.0* | -7.0 | 2.2
NC(=O)c1ccc(C(F)(F)F)n(Cc2cccc(Cl)c2)c1=O | 1.5 | 3.9 | 31.9* | -1.3 | 0.6
CC(=O)N1c2ccc(S(=O)(=O)NCC3CCC(C(=O)NCCC(C)C)CC3)cc2CC1C (stereo not given) | . | -12.8 | . | . | .
